Bioassay records deposited in PubChem by several laboratories.
A selection: hits, their analogues and other compounds. The true share with any hit is near 3.3%.
ERa SRC1 pot: enhances coactivator binding to human estrogen receptor alpha | P03372 | TR-FRET ERalpha-LBD/SRC-Cy5 coactivator binding, 2 h; 100 = basal binding, no effect | coactivator binding (% of control), % at 25.6 µM | 86,000 compounds, 1.3% hits; in the data active = activity above about 200%;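 also: binding measured in presence of low estradiol as agonist stimulus; 0% = peptide alone without receptor and 100% = receptor with peptide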
Smad3 FoxH1 inh: Smad3 (human) transcription factor binding inhibition; P84022; TR-FRET Smad3/Dy647-FoxH1 peptide binding, europium anti-His; inhibition, % at 25 µM; 88,000 compounds, 0.29% hits;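 active = compounds that reduce the energy-transfer binding signal between the protein and its labelled peptide by more than half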;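 also: 0% = Smad3 plus labelled peptide maximal FRET and 100% = peptide-only background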
ERa SRC1 inh: blocks coactivator binding to human estrogen receptor alpha | P03372 | inhibition, % at 25.6 µM | TR-FRET ER-alpha LBD / SRC-1 peptide, estradiol-bound | 86,000 compounds, 1.7% hits; in the data active = inhibition above about 50%;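 also: 0% = receptor plus peptide control and 100% = peptide only without receptor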
FAK blocker: inhibitors of human focal adhesion kinase; Q05397; biochemical FAK kinase activity assay; inhibition, %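 (tested at 7 µM)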; 97,000 compounds, 0.84% hits; AID 727; in the data active = inhibition above about 19%;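 also: 0% = DMSO and 100% = reference compound high control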
ERb SRC1 inh: blocks coactivator binding to human estrogen receptor beta; TR-FRET ER-beta LBD / SRC1-Cy5 peptide binding; receptor agonist-loaded with 1 µM estradiol; inhibition, % at 25.6 µM; 86,000 compounds, 1.3% hits; AID 633;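 active = compounds whose percent inhibition of the receptor-coactivator binding signal exceeds about 50% in the single-dose screen, limit read from the data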;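 also: 0% = receptor plus peptide wells without compound and 100% = peptide-only wells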
Target sequence (Q92731 whole entry, looked up, the tested form may be a part): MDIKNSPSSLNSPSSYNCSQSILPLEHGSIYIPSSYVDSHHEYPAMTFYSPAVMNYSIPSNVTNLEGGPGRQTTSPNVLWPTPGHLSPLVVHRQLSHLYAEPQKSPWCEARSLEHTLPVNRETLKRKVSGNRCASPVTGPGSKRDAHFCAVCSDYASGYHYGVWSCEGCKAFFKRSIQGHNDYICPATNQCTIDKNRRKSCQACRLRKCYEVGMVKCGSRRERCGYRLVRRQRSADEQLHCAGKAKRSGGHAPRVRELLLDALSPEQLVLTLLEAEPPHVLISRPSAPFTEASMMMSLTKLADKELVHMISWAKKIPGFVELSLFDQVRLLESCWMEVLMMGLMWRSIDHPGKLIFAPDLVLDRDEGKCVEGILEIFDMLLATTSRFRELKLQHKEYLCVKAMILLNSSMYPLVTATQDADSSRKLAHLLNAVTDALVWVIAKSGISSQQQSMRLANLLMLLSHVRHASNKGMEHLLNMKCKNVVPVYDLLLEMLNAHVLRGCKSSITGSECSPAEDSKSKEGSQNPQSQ
* marks the source's active call; other numbers are inactive results; nt = not tested or not shown; [ ] = another dose, or the depositor's remark.

SMILES	ERa SRC1 pot	Smad3 FoxH1 inh	ERa SRC1 inh	FAK blocker	ERb SRC1 inh
COc1ccc(-c2cc3nnc(-c4ccccc4)nc3s2)cc1	129.4	3.9	62.9*[fluorescence artefact?]	-0.4	66.4*[fluorescence artefact?]
COc1ccccc1/C=c1\sc2nc(-c3ccco3)nn2c1=O	106.8	6.6	74.2*	7.5	67.5*[fluorescence artefact?]
Nc1nc(-c2ccccc2)c(-c2ccccc2)c(-c2nc(N)nc(-c3ccccc3)c2-c2ccccc2)n1	nt	14.2	nt	nt	nt
CCOC(=O)C1=C(N)n2c(s/c(=C\c3cccnc3)c2=O)=C(C(=O)OCC)C1c1cccnc1 (stereo not given)	118.9	-7.4	0.0	nt	8.5
COC(=O)[C@H]1[C@@H]2C[C@H]3c4[nH]c5ccccc5c4CCN3C[C@H]2CC[C@@H]1O	nt	-0.3	nt	nt	nt
N#Cc1c(N)oc(-c2ccco2)c1-c1ccco1	24.6	-1.0	37.3	4.8	54.8*[fluorescence artefact?]
COc1ccccc1NCCC(=O)OCC(=O)NCc1ccco1	30.4	18.6	77.4*[fluorescence artefact?]	18.2	61.3*[fluorescence artefact?]
C#CCOC(=O)[C@H](N)CC(N)=O	nt	-3.3	nt	nt	nt
CCN1C(=O)/C(=c2\o/c(=C3\C=Cc4ccccc4N3CC)c(=O)n2CC)SC1=S	18.0	2.1	77.2*[fluorescence artefact?]	0.3	35.9
CC(C)c1nc(SCC(=O)Nc2ccc(N3CCOCC3)cc2)c2ccccc2n1	105.0	3.6	-23.9	34.1*	-23.3
Cc1cc(C)cc(OCC(=O)Nc2nonc2NC(=O)COc2cc(C)cc(C)c2)c1	38.0	-0.9	82.0*[fluorescence artefact?]	0.0	38.1
Cc1ccc(-n2[nH]c(C)c(/C=N/n3c(C)nc4ccccc4c3=O)c2=O)cc1	110.8	-1.6	-1.3	-2.2	85.1*
Nc1ncnc2c1ncn2[C@H]1O[C@@H](C(=O)O)[C@H](O)[C@H]1O	nt	-0.2	nt	nt	nt
O=C(Cn1cnc2c(cnn2-c2ccc(F)cc2)c1=O)NCC1CCCO1 (stereo not given)	200.0*	-6.4	1.5	1.3	-5.3
CC1CCCN(C(=O)COC(=O)c2ccc[nH]c2=O)C1 (stereo not given)	103.9	-3.8	-8.0	1.0	9.0
Clc1ccc(SCc2cn3ccsc3n2)cc1	365.6*[fluorescence artefact?]	-13.7	-19.0	2.0	-24.1
Cc1ccc(NC2=C/C(=N\S(=O)(=O)c3cccs3)c3ccccc3C2=O)c(C)c1	117.4	46.3	-7.6	40.8*	3.1
CCOc1ccccc1C(=O)Nc1cccc(-c2nnc(-c3ccccc3)o2)c1	316.5*[fluorescence artefact?]	-13.5	38.9	11.7	25.0
CC(C)NC(=O)c1ccc2c(=O)n(Cc3ccco3)c(=S)[nH]c2c1	115.2	-6.9	-0.5	-5.9	-1.8
Cn1nnnc1SCC(=O)N(C1CCCCC1)C1CCCCC1	107.7	-8.7	-4.6	-4.5	51.0*[fluorescence artefact?]
O=C1CC(c2ccc(S(=O)(=O)NCCOc3ccccc3)cc2)CN1 (stereo not given)	123.6	3.1	3.0	0.4	57.0*
Cc1ccc(-c2nnc3ccc(SCC(=O)N4CCc5ccccc54)nn23)cc1	237.8*[fluorescence artefact?]	-79.7	3.7	1.4	15.6
O=C(O)CCC(=O)C(=O)O	nt	-1.7	nt	nt	nt
CC1=NN(c2cccc(C(=O)O)c2)C(=O)/C1=C\C=C\c1ccco1	15.0	39.6	82.8*[fluorescence artefact?]	10.4	88.6*[fluorescence artefact?]
C[N+](C)(N)CCC[N+](C)(C)N	nt	9.6	nt	nt	nt
SMILES	ERa SRC1 pot	Smad3 FoxH1 inh	ERa SRC1 inh	FAK blocker	ERb SRC1 inh
O=C(COc1ncnc2ccc(Br)cc12)Nc1ccc(N2CCOCC2)cc1	100.9	-6.2	6.9	0.3	14.7
Cc1c(-c2nc(N)nc(C3CC3)c2C)nc(N)nc1C1CC1	nt	-4.3	nt	nt	nt
CCCN1Cc2cccc(C(=O)Nc3ccc(N4CCN(CC)CC4)cc3)c2C1=O	85.4	5.3	15.6	nt	15.7
COc1ccccc1CN(Cc1nc2ccccc2c(=O)[nH]1)S(=O)(=O)c1ccc2ccccc2c1	279.6*	0.4	24.7	4.4	19.7
NN(CC(=O)O)CC(=O)O	nt	-4.2	nt	nt	nt
Cc1ccc(S(=O)(=O)NCC(=O)OCC(=O)Nc2ncc(Cl)cc2Cl)cc1	68.5	-0.5	56.6*[fluorescence artefact?]	0.8	42.4
O=C1C(=O)c2ccccc2C(O)=C1Cc1ccccc1	nt	3.4	nt	nt	nt
O=C(O)/C(Cc1ccc([N+](=O)[O-])cc1)=N\O	nt	0.5	nt	nt	nt
CC(=O)C1=C(C)NC(SCC(=O)c2ccc(F)cc2)=C(C#N)C1c1ccco1 (stereo not given)	107.1	13.7	-1.7	1.3	2.3
CCCn1cnc2c(SCC(=O)O)nc(N)nc21	nt	-2.7	nt	nt	nt
COCC(=O)Nc1c(C(=O)Nc2ccccc2OC)oc2ccccc12	213.3*[fluorescence artefact?]	3.8	5.0	3.2	10.3
Cc1ccc(-c2nc3cc(NC(=O)C(C)C)ccc3o2)cc1	142.6	-8.4	10.9	2.6	15.1
Cc1ccc2c(CC(=O)N3CCN(S(=O)(=O)c4ccc5c(c4)OCCO5)CC3)coc2c1	113.1	-2.3	-3.8	0.6	-0.8
CN(C)Cc1cc(C(C)(C)C)cc(CNC2CCCCC2)c1O	nt	16.5	nt	nt	nt
c1ccc(CN2COc3c(ccc4c5c(ccc34)CN(Cc3ccccc3)CO5)C2)cc1	nt	47.3	nt	nt	nt
C/C(N[O-])=C(\C)[N+]([O-])=[Co].CC(=N\[O-])/C(C)=N/[O-].O[C@@H]1[CH-]CCCC1.c1ccncc1	nt	71.3*	nt	nt	nt
O=C1C=CC(=Nc2cccc3c(N=C4C=CC(=O)O4)cccc23)O1	nt	0.8	nt	nt	nt
CCOC(=O)c1c(C)[nH]c(C=Nc2ccccc2)c1O	142.2	-1.4	1.8	-8.2	17.4
COCCCNC(=O)Cn1nnc(-c2ccc(NC(=O)c3ccc(F)cc3)cc2)n1	257.9*[fluorescence artefact?]	1.0	48.4	nt	45.9
CCNC(=O)N1CCOCC1	106.2	3.5	-6.6	0.1	-7.9
O=C(CSc1nc2cc(Cl)ccc2s1)NC(=O)NCc1ccco1	76.9	0.2	56.7*	nt	42.7
Cn1c(=O)c2c(nc(NCc3ccccc3)n2CC(=O)NCc2ccccc2)n(C)c1=O	nt	nt	nt	-5.3	nt
CCOC(=O)c1c(OCC)[nH]c2c1cc(O)c1ccccc12	68.1	3.5	97.4*[fluorescence artefact?]	4.6	99.1*[fluorescence artefact?]
C[C@@H](N1CCOCC1)[C@@](O)(c1ccccc1)c1ccccn1	nt	10.3	nt	nt	nt
O=C(NCc1ccco1)c1cc2cc3ccc(Cl)cc3nc2o1	182.4	10.5	66.5*	15.2	55.6*
SMILES	ERa SRC1 pot	Smad3 FoxH1 inh	ERa SRC1 inh	FAK blocker	ERb SRC1 inh
CCC(=O)N1CCn2c1nc1ccccc12	91.1	-7.4	5.0	0.7	55.2*[fluorescence artefact?]
COC(=O)c1ccc(CSc2nc3c(c(=O)n2-c2ccc(C)cc2)SCC3)o1	336.5*[fluorescence artefact?]	3.5	21.0	nt	27.5
CC(=C1C(=O)c2ccccc2C1=O)N1CCN(Cc2ccccc2)CC1	714.1*[fluorescence artefact?]	-0.4	0.4	-0.2	-1.9
CCNc1ccc(Br)cc(C(=O)/C=C/c2c(Cl)cccc2Cl)c1=O	94.7	8.4	75.0*[fluorescence artefact?]	1.7	71.8*[fluorescence artefact?]
O=C(O)CN(CC(=O)O)c1ccccc1	nt	1.1	nt	nt	nt
CN(C)c1ccnc(Oc2ccc(C(C)(C)C)cc2)c1C#N	nt	nt	nt	7.2	nt
